Compound activity as filed in PubChem BioAssay.
GDH-TPI counter: GDH-TPI coupled enzyme inhibition counter-screen; GDH-TPI coupled enzyme counterscreen, NADH absorbance; inhibition, % at 4.8 µM; 360,000 tested, 1.2% active; AID 588335; in the data active means inhibition above about 30%
Rv3671c protease: Rv3671c (M. tuberculosis) protease inhibition. inhibition, % at 5.96 µM. P9WHR9. AID 2606. 320,000 tested, 0.048% active; in the data active means inhibition above about 38%;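 further: extracellular domain of Rv3671c used as enzyme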
Target sequence (P9WHR9 whole entry, looked up, the tested form may be a part): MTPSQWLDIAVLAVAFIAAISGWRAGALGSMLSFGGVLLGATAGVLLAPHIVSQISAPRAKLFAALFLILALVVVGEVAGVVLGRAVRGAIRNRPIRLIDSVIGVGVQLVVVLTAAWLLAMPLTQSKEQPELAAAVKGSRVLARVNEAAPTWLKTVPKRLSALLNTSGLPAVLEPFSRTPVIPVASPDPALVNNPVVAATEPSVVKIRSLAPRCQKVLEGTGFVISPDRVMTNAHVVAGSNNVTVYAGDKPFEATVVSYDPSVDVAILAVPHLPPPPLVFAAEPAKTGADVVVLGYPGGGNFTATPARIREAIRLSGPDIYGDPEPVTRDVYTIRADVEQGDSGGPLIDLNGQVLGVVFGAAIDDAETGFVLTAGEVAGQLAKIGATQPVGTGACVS
Mtb UGM inh: Mtb UDP-galactopyranose mutase inhibition | 320,000 tested, 0.06% active | AID 504406 | purified UGM, fluorescence polarization probe displacement | P9WIQ1 | inhibition, % at 10 µM; in the data active means inhibition above about 10%, passing the limit was not always enough; inconclusive means no clear call, values can overlap the other calls
RecA intein inh: Mtb RecA intein splicing inhibition; cell-free RecA intein splicing, fluorescence; inhibition, % (no concentration beside the values); 290,000 tested, 0.75% active; P9WHJ3; in the data active means inhibition above about 30%; inconclusive means no clear call, values can overlap the other calls
Mtb FBA inh: inhibitors of M. tuberculosis fructose-bisphosphate aldolase | P9WQA3 | purified M. tuberculosis FBA, fluorescence read-out | inhibition, % at 1 µM | 360,000 tested, 2.3% active | AID 588726; in the data active means inhibition above about 27%
Mtb bLac sens: beta-lactam sensitization of Mtb H37Rv; 330,000 tested, 0.27% active; M. tuberculosis H37Rv growth with meropenem, percent inhibition; inhibition, % at 25 µM; call rule not given here;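 further: growth measured after seven days incubation then overnight dye step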
Numbers stand for hits; . = inactive; ? = inconclusive; / = no result given; + = active, no number. Sampled rows, rich in hits. Any-hit rate of the full collection: about 4%.

SMILES | GDH-TPI counter | Rv3671c protease | Mtb UGM inh | RecA intein inh | Mtb FBA inh | Mtb bLac sens
O=C(NC1CCCCC1)C(c1ccc2ncccc2c1)N(Cc1ccc(F)cc1)C(=O)c1cccs1 (centres undefined) | . | . | . | . | . | .
NS(=O)(=O)c1ccc(N=Nc2c(O)[nH]c(=S)[nH]c2=O)cc1 | . | . | . | 34 | . | .
Cc1[nH]c2ccccc2c1N=Nc1c(C)n(C)n(-c2ccccc2)c1=O | . | . | . | . | . | .
O=C(Nc1nc2ccccc2n1CCN1CCOCC1)c1ccc(Cn2cc([N+](=O)[O-])cn2)o1 | 47.8 | . | . | . | . | .
CCCC(C)C(=O)Nc1ccc(Cl)cn1 (centres undefined) | 30.6 | . | . | . | . | .
C=CCNc1nc2ccccc2nc1NS(=O)(=O)c1cccs1 | . | . | . | . | . | .
COc1cc2sc(-c3ccc(S(C)(=O)=O)cc3)c(-c3ccc4c(c3)OCO4)c2cc1OC | . | . | . | / | 32 | .
Cc1ccc(-n2c(-c3cccs3)nc3ccccc3c2=O)cc1 | . | . | . | . | . | .
O=c1[nH]c(=S)n(-c2ccc(F)cc2)c(O)c1/C=N/N1CCOCC1 | 31 | . | . | . | . | .
COCCCC1CCN(C(=O)C2CCC(=O)N(CCCc3ccccc3)C2)CC1 (centres undefined) | . | / | / | / | . | /
CC(=O)Nc1ccc(S(=O)(=O)N=S(C)C)cc1 | . | . | . | . | . | .
O=C(Nc1cccc(C(=O)O)c1)/C(=C/c1cccc([N+](=O)[O-])c1)NC(=O)c1cccc(Br)c1 | . | . | . | . | . | .
CCOC(=O)C1CCCN(CC(=O)/C=C2/N(C)c3ccccc3C2(C)C)C1 (centres undefined) | 30.7 | . | . | . | . | .
Cn1c(O)c(N=NC(=O)CNC(=O)c2cccnc2)c2ccccc21 | 39.1 | . | . | . | . | .
Cn1c(C(C#N)C(=O)c2ccco2)nc2ccccc21 (centres undefined) | 33 | . | . | . | . | .
CC(=Cc1cccs1)C(=O)c1ccccc1 | 32 | / | / | / | . | /
COc1ccc(OC)c(N/C=C/C(=C(C#N)C#N)N(C)C)c1 | . | . | . | . | . | .
CC(C(=O)Nc1ccc(C#N)cc1)N(C)CC(=O)N(C)c1c(N)n(Cc2ccccc2)c(=O)[nH]c1=O (centres undefined) | . | . | . | / | . | .
Cc1ccc(NC(=O)COC(=O)c2ccc3c(c2)OCO3)cc1S(=O)(=O)N1CCCCC1 | . | . | . | . | . | .
CCOc1ccccc1NC(=O)c1cc(C(=O)c2cc(Br)ccc2O)coc1=N | 31 | . | . | . | . | .
CCCCC(=O)N/N=C/c1ccc(-c2ccc([N+](=O)[O-])cc2)o1 | . | . | . | . | . | .
COc1ccc(-n2c(C)cc(C=O)c2C)cc1Cl | . | . | . | . | . | .
CC(C)NC(=O)c1cc2c(-c3ccc(Cl)cc3)nn(C)c2s1 | . | . | . | . | . | .
COc1ccc(S(=O)(=O)n2c(N)nc3ccccc32)cc1 | . | / | / | / | . | /
CS(=O)(=O)N1CCCC(C(=O)c2cccc(Cl)c2)C1 (centres undefined) | . | . | . | . | . | .
SMILES | GDH-TPI counter | Rv3671c protease | Mtb UGM inh | RecA intein inh | Mtb FBA inh | Mtb bLac sens
N#Cc1c(C(F)(F)F)cc(-c2ccccc2Cl)[nH]c1=O | . | . | . | . | 145.4 | .
CCCNC(=O)/C(C#N)=C1\N=C(NC(=O)c2ccco2)c2ccccc21 | 35 | . | . | . | . | .
N#CC(/C(=N/S(=O)(=O)c1cccs1)c1ccccc1)c1nc2ccccc2[nH]1 (centres undefined) | 43.1 | . | . | . | . | .
O=c1oc2ccccc2c2[nH]ccc12 | . | . | . | . | . | .
CCOC(=O)N1CCN(C(=O)CC(C)S(=O)(=O)c2cc3c(cc2C)NC(=O)CO3)CC1 (centres undefined) | . | . | . | . | . | .
Cc1c(OC(C)C(=O)NCCCN2CCCC2=O)ccc2c3c(c(=O)oc12)CCCC3 (centres undefined) | . | . | . | . | 43.0 | .
Cc1cc(N2CCN(C(=O)c3ccco3)CC2)n2ncc(-c3ccccc3)c2n1 | . | . | . | . | . | .
O=C(CSc1nnc(CNC(=O)c2ccccc2F)o1)NCc1ccccc1 | . | . | . | . | . | .
CCOC(=O)c1cc(-c2ccc(/C=N\n3cnnc3)o2)ccc1Cl | 47 | . | . | . | . | .
CCCCCCCCN=Cc1c(O)[nH]c(=O)[nH]c1=O | . | . | . | . | . | .
O=C(NCCN1CCN(C(=O)c2ccc(Br)cc2)CC1)c1ccc(Br)cc1 | . | . | . | . | . | .
CN1/C(=C\C(=O)COC(=O)Cn2nnc(-c3ccccc3)n2)C(C)(C)c2ccccc21 | 33.6 | . | . | . | . | .
COc1cccc(CNC(=O)C(=O)NCC2CCCN2S(=O)(=O)c2cc(C)ccc2C)c1 (centres undefined) | . | . | . | . | . | .
COCC(C)N=Cc1c(O)[nH]c2ccccc12 (centres undefined) | . | . | . | . | . | .
COCCNc1ccnc2c(Cl)cccc12 | . | . | . | / | . | .
CC(C)n1c(O)c(N=NC(=O)CNC(=O)Cc2ccc(Cl)cc2)c2ccccc21 | . | . | . | . | . | .
O=C1c2ccccc2NC(c2ccc(O)cc2)N1/N=C/c1ccc(O)cc1 (centres undefined) | 32 | . | . | . | . | .
Cc1ccc(C(=O)NCc2ccccc2)c(F)c1F | . | . | . | . | . | .
CS(=O)(=O)c1ccc2nc(NC(=O)c3cccc([N+](=O)[O-])c3)sc2c1 | 39.3 | . | . | . | . | .
O=S(=O)(Nc1nc2ccccc2nc1NCC1CCCO1)c1ccccc1 (centres undefined) | 41 | . | . | . | . | .
COc1ccc(S(=O)(=O)Nc2nc3ccccc3nc2NCC2CCCO2)cc1 (centres undefined) | . | . | . | . | 27 | .
Nc1nc2ccc(-c3nc4ccccc4o3)cc2s1 | 41 | . | . | . | + | .
O=C(CN1C(=O)c2cccc3cccc1c23)NCC1CCCO1 (centres undefined) | . | . | . | . | . | .
COc1cc2c(cc1OC)C(c1ccc(-c3ccc(Cl)cc3Cl)o1)=NCC2 | 32 | . | . | . | . | .
N=c1c(C(=O)NCCN2CCOCC2)cc2c(=O)n3ccccc3nc2n1CCc1ccccc1 | . | . | . | . | 173 | .
CCc1noc(C)c1C(=O)N1CCCC1 | . | . | . | . | . | .
N#Cc1c(N)n(C2CCCCC2)c2nc3ccccc3nc12 | . | . | . | . | 117 | .
COC(=O)[C@]1(Cc2ccccc2)N[C@H](CN(C)C(=O)Nc2ccccc2)[C@@H]2C(=O)N(C)C(=O)[C@@H]21 | . | . | . | / | . | .
Cc1ccc2nc(-c3ccc(N)cc3)sc2c1 | . | . | . | . | + | .
CCCC/C(C)=N/NC(=O)C(=O)NCCc1ccccc1 | . | . | . | . | . | .
